Measured values published in PubChem BioAssay (NCATS).
Records with an inconclusive call do not appear. Entries that show only a call come without a potency. Active and inactive are the calls of the source. Calls follow the shape of the dose curve; as a rule, active = well fitted inhibition curve with a large enough effect; inconclusive = small, poorly fitted or top-dose-only effect; inactive = no such curve, though single readings can be large or run the other way.
Potency is read from the fitted curve at half-maximal effect.

Assay: Primary qHTS for inhibitors of La Crosse Virus (LACV) - induced cell death in SH-SY5Y cells (AID 1508616)
Conditions: SH-SY5Y LACV cytopathicity rescue, ATP luminescence, 6 d; series mostly up to 9.63 µM
Text: Assay Provider: Karin Peterson Ph.D.
National Institute of Allergy and Infection Diseases, National Institute of Health
La Crosse Virus (LACV) is a California serogroup mosquito-borne arbovirus, family Peribunyaviridae, which is an endemic pathogen in North America and can induce a rare, life-threatening neurological disease in children. LACV was first isolated in the early 1960s, from a summer "rural encephalitis" case in La Crosse, Wisconsin, USA. Since then, LACV encephalitis cases have been found in more than twenty states, with most cases in the Mississippi and Ohio River basins. The life cycle of LACV is maintained between the vector, the eastern tree-hole mosquito Aedes triseriatus, and vertebrate hosts including eastern gray squirrels (Sciurus carolinensis) and chipmunks (Tamiasstriatus grinseus). […] Most LACV infections in humans are asymptomatic or induce mild clinical symptoms of fever, headache, lethargy and vomiting. However, in some cases LACV can cause severe neuroinvasive disease, including encephalitis, meningitis, and meningoencephalitis, requiring hospitalization. To date, there is neither a licensed vaccine nor a Food and Drug Administration (FDA) approved antiviral therapy available to prevent or treat LACV encephalitis. The primary treatment for viral encephalitis is palliative care due to the lack of therapeutics. In the current study, we conducted a screen of 4,096 FDA approved and bioactive small molecules against LACV, by screening for rescue of LACV-induced cell death in SH-SY5Y cells.
LACV-induced cytopathicity assay
SEQUENCE No. (1,2, 3, etc.); […] (e.g., Cells, Incubation, Reagent, etc.); VALUE and DESCRIPTION.
1. Reagent; 2 uL; Cell solution.
3. Compounds; 23nL; Compound library
4. Reagent; 12 uL; LACV virus
6. Reagent; 24 uL; ATPLite (PerkinElmer)
7. Time; 5 min; Room temperature
8. Detection; Luminescence; View
NOTES (numbers refer to sequence above)
1. Seed 6000 SH-SY5Y cells (ATCC CRL-2266) in 2 microL/well media (DMEM/F12 10% FBS, 1x L-Glutamine, 1x Pyruvate, 1x NEAA, 1x Pen/Strep) in 384-well assay plates (tissue culture treated, white, solid bottom).
2. Incubate at 37 degrees C with 5% CO2 for 24 hr.
3. Dispense 23 nL/well compounds in DMSO via pin transfer.
4. Dispense 12 microL/well of LACV (LACV/human/1978) in media at 0.01 MOI.
5. Incubate at for 6 days at 37C 5% CO2
6. Dispense 24 microL/well of ATPLite 1step Luminescence assay system (PerkinElmer).
7. Incubate for 5 min at room temperature.
8. Read luminescence signal (Viewlux plate reader, PerkinElmer). Data was normalized with DMSO control wells containing LACV as 0%, and DMSO control wells without virus as 100%.
In the case of C[N+]1(C)C2CCC1CC(OC(=O)c1c[nH]c3ccccc13)C2 (stereo not given), the Potency is reported as “inactive”. In the case of NC(C(=O)O)c1cc(=O)[nH]o1 (stereo not given), the Potency is reported as “inactive”. For N[C@@]1(C(=O)O)CC[C@@H](C(=O)O)C1, the Potency was “inactive”. With CC(=O)c1c(O)c(C)c(O)c(Cc2c(O)c3c(c(C(=O)/C=C/c4ccccc4)c2O)OC(C)(C)C=C3)c1O the Potency was “inactive”. With CC(N)Cc1c[nH]c2ccc(O)cc12 (stereo not given) the Potency was “inactive”. For O=c1c2ccccc2[se]n1-c1ccccc1, the Potency was “inactive”. In the case of CN1CCc2cccc(Cl)c2CC1, the Potency is reported as “inactive”. For CP(=O)(O)C1=CCNCC1, the Potency was “inactive”. With NC(=O)COc1c(F)cc(SCCNS(=O)(=O)c2ccccc2)cc1F the Potency was “inactive”. In the case of Cc1c2ccncc2c(C)c2c1[nH]c1ccccc12, the Potency is reported as 1580 nM (active). For CN1CCC(c2c[nH]c3ccc(O)cc23)CC1, the Potency was “inactive”. In the case of CN(C(=O)Cc1ccc(Cl)c(Cl)c1)C(CN1CCCC1)c1cccc(OCC(=O)O)c1 (stereo not given), the Potency is reported as “inactive”. For OCc1cnc[nH]1, the Potency was “inactive”. For N=C(N)c1ccc(CS(=O)(=O)F)cc1, the Potency was “inactive”. With CC(C)[C@@]1(NC(=O)[C@@H]2C[C@@H]3c4cccc5[nH]cc(c45)C[C@H]3N(C)C2)O[C@@]2(O)[C@@H]3CCCN3C(=O)[C@H](Cc3ccccc3)N2C1=O the Potency was “inactive”. In the case of C[N+](C)(C)CC#CCOC(=O)Nc1cccc(Cl)c1, the Potency is reported as “inactive”. For Clc1ccc(N2CC3CCC(C2)N3)nn1, the Potency was “inactive”. In the case of NC(=O)c1cc(N2CC2)c([N+](=O)[O-])cc1[N+](=O)[O-], the Potency is reported as “inactive”. In the case of NC(N)=NOCC[C@H](N)C(=O)O, the Potency is reported as “inactive”. With N[C@@H](Cn1oc(=O)[nH]c1=O)C(=O)O the Potency was “inactive”. In the case of N[C@@H](CCl)C(=O)O, the Potency is reported as “inactive”. For CCCN(CCC)C1Cc2cc(OC)c(OC)cc2C1, the Potency was “inactive”. For NCCc1ccc(S(=O)(=O)F)cc1, the Potency was “inactive”. With COc1ccc(OC)c(C(O)C(C)N)c1 (stereo not given) the Potency was “inactive”. With NC(Cc1cc(O)c(O)cc1O)C(=O)O (stereo not given) the Potency was “inactive”. With CC(C)(C)c1cc(C=C(C#N)C#N)cc(C(C)(C)C)c1O the Potency was “inactive”. With NCC(CP(=O)(O)O)c1ccc(Cl)cc1 (stereo not given) the Potency was “inactive”. With N#CCCN the Potency was “inactive”. In the case of Cc1sc2ccccc2c1CC1=NCCN1, the Potency is reported as “inactive”. For CN1C2CCC1CC(OC(c1ccccc1)c1ccccc1N)C2 (stereo not given), the Potency was “inactive”. In the case of CCOC(=O)c1ncn2c1[C@@H]1CCCN1C(=O)c1cc(OC)ccc1-2, the Potency is reported as “inactive”. For C=CCN(C1=NCCN1)c1c(Cl)cccc1Cl, the Potency was “inactive”. With O=S1(=O)N(CCN2CC=C(c3c[nH]c4cc(F)ccc34)CC2)c2cccc3c2N1CCC3 the Potency was “inactive”. In the case of O=C1CC[C@@]2(O)C3Cc4ccc(O)c5c4C2(CCN3CC2CC2)[C@H]1O5 (stereo not given in full), the Potency is reported as “inactive”. In the case of CCCC[N+]1(C)C2CC(OC(=O)[C@H](CO)c3ccccc3)CC1C1OC12 (stereo not given in full), the Potency is reported as “inactive”. For COC(=O)N1CCN(C(=O)Cc2ccc(Cl)c(Cl)c2)C(CN2CCCC2)C1 (stereo not given), the Potency was “inactive”. For C=CCN1CCC23c4c5ccc(O)c4O[C@H]2C(=O)CC[C@@]3(O)C1C5 (stereo not given in full), the Potency was “inactive”. With Cc1o[nH]c(=O)c1CC(N)C(=O)O (stereo not given) the Potency was “inactive”. In the case of C[C@H](N)CN1CCc2ccc(Br)cc21, the Potency is reported as “inactive”. In the case of CCCN1CCC[C@@H](c2cccc(O)c2)C1, the Potency is reported as “inactive”.
